Results: PubChem BioAssay (NCATS)
Results filed as inconclusive are left out. Where a call stands in place of a potency, no number is given. Calls of active or inactive are those of the source. The call rests on the fitted dose curve; in most records, active means well fitted cell-killing curve with a large enough effect; inconclusive means small, poorly fitted or top-dose-only effect; inactive means flat fitted curve, though single readings scatter.

assay: Quantitative highthroughput screen to assess conditional lethalithy of NOMO1 cells grown in RPMI1640 with dialyzed fetal bovine serum (RPMI+ds) (AID 1963877); conditions: NOMO1 in RPMI+dialyzed FBS viability, ATP luminescence, 48 h; series mostly up to 45.8 µM; further: nearly all actives have a fitted effect of over 30% in size
Description: Assay Provider: Jason Cantor Ph.D.
Department of Biochemistry
University of Wisconsin-Madison, Madison, WI, USA
Chemical screening studies have identified drug sensitivities across hundreds of cancer cell lines but most putative therapeutics fail to translate. Discovery and development of drug candidates in models that more accurately reflect nutrient levels in human blood is a major challenge. Here we performed high-throughput screens in conventional versus Human Plasma-Like Medium (HPLM) to identify compounds that were "missed" when screening using the artificial culture condition. Sets of conditional anticancer compounds spanned phases of clinical development and included non-oncology drugs were assessed. […] We also traced conditional phenotypes for several chemotherapeutics to availability of HPLM-specific metabolites and confirmed others for compounds whose reported targets are encoded by nonessential genes. Our findings establish generalizable strategies for exploiting conditional lethality in HPLM to reveal therapeutic candidates and mechanisms of action in cancer cells.
Described herein are the results of each viability screens against three cell lines: NOMO1 (an acute myeloid leukemia cell line); P12-Ichikawa (a T-cell acute lymphoblastic leukemia); and SEM (a B-cell ALL). Each assay was screened using 3 different cell culture media: homemade human plasma-Like medium with 10% dialyzed fetal bovine serum (HPLM+ds); RPMI1640 with 10% untreated FBS and 5mM glucose (RPMI+s); and RPMI1640 with 10% dialyzed fetal bovine serum and 5 mM glucose (RPMI+ds).
PROTOCOL TABLE (as described by Inglese J, Shamu CE and Guy RK. 2007)
SEQUENCE No. (e.g., 1, 2, 3, etc.); […] (e.g., Cells, Incubation, Reagent, etc.); VALUE and DESCRIPTION.
1; Cells; 5 uL; white, solid bottom 1536-well Greiner assay plate.
2; Compounds; 23 nL; Kalypsis pin tool (Wako USA) equipped with a 1536-well pin head to transfer to the assay plates.
3; Incubation; 48 hours; 37C incubation.
4; Reagent; 3 uL; CellTiter Glo (Promega).
5; Incubation; 5 min, room temperature
6; Detection; Luminescence, Viewlux PerkinElmer.
NOTES (numbers refer to Sequence numbers above)
1. Briefly, 5 ul of cell reagent was dispensed using a Multidrop Combi Dispenser. The NOMO1 and SEM cells were plated at 500 cells/well and the P12-Ichikawa line at 1000 cells/well.
2. After seeding the cells, 23 nL of MIPE 4.1 library compounds (in DMSO) were added to each plate using a Kalypsys 1536 Pintool dispenser. Bortezomib at final concentration of […] and DMSO were added to each plate as positive and negative controls respectively. For each screen, MIPE 4.1 compounds were added over an eleven-point concentration range […] in 3-fold dilutions.
3. Each plate was covered with a stainless steel gasketed lid to prevent evaporation and incubated for 48 hour at 37C, 95% relative humidity, and 5% CO2.
4-5. Three microliter CellTilter-GloTM luminescent substrate mix (Promega) reagent was added to the assay plate and incubated at room temperature for 5 min.
6. The luminescence signal was measured using a ViewLux (PerkinElmer) multiplate reader with a 2 second exposure time per plate. Data for each compound were normalized as percent viability such that measurements for DMSO and the empty well controls in each plate were defined as 100% and 0%, respectively.
Potency means the concentration at half of the fitted maximal effect.

SMILES | Potency
CCC(C)n1ncn(-c2ccc(N3CCN(c4ccc(OC[C@H]5CO[C@](Cn6cncn6)(c6ccc(Cl)cc6Cl)O5)cc4)CC3)cc2)c1=O (stereo not given in full) | inactive
CCCCCCCCCCCCc1ccc(S(=O)(=O)Nc2nncs2)cc1 | inactive
C=CCNC1=C2C[C@@H](C)C[C@H](OC)[C@@H](O)[C@@H](C)C=C(C)[C@H](OC(N)=O)[C@@H](OC)C=CC=C(C)C(=O)NC(=CC1=O)C2=O | 5.9 µM (active)
CNC1CCCN(c2c(F)cc3c(=O)c(C(=O)O)cn(C4CC4)c3c2OC)C1 (stereo not given) | inactive
CC(C)=CCCC(C)=CCCC(C)=CCCC(C)=CCCC(C)=CCCC(C)=CCCC(C)=CCCC(C)=CCCC(C)=CCO | inactive
CC[C@@H]1C(=O)N(C)c2cnc(Nc3ccc(C(=O)NC4CCC(N5CCN(CC6CC6)CC5)CC4)cc3OC)nc2N1C(C)C (stereo not given in full) | 0.0743 µM (active)
CCCCCCNC(=O)n1cc(F)c(=O)[nH]c1=O | 9.35 µM (active)
Cc1cc(OCCCc2c(C(=O)O)n(Cc3cccnc3)c3c(-c4c(COc5ccc(N6CCN([S+](C)(=O)[O-])CC6)cc5)nn(C)c4C)cccc23)cc(C)c1Cl | inactive
NS(=O)(=O)c1cc(C(=O)O)c(NCc2ccco2)cc1Cl | inactive
CN(C)c1ccc(C(=O)NCCCCCCC(=O)NO)cc1 | 2.35 µM (active)
C=C1C[C@@]2(O)O[C@@]3(C[C@H]2C(C)C)[C@H](C)CC[C@H]13 | inactive
O=C(O)Cc1cccc(OCCCN(Cc2cccc(C(F)(F)F)c2Cl)CC(c2ccccc2)c2ccccc2)c1 | inactive
CCC(C)N(C)C(=O)c1cc2ccccc2c(-c2ccccc2Cl)n1 (stereo not given) | inactive
Clc1ccc2c(c1)C(N1CCNCC1)=Nc1ccccc1O2 | inactive
COc1cc(Nc2ncc(F)c(Nc3ccc4c(n3)N(COP(=O)(O)O)C(=O)C(C)(C)O4)n2)cc(OC)c1OC | inactive
O=C(N[C@@H](c1ccccc1)[C@@H]1CCCCN1)c1cccc(C(F)(F)F)c1Cl | inactive
O=C(C1CC1)N1CC[C@@H](Cn2c(-c3ccc(-c4ccc5occc5c4)cc3)nc3cnccc32)C1 | inactive
CC(C)(Sc1ccc(CCN(CCCCC2CCCCC2)C(=O)NC2CCCCC2)cc1)C(=O)O | inactive
COc1cc([C@@H]2c3cc4c(cc3[C@@H](O[C@@H]3O[C@@H]5CO[C@@H](C)O[C@@H]5[C@H](O)[C@@H]3O)[C@H]3COC(=O)[C@H]23)OCO4)cc(OC)c1O | 2.35 µM (active)
CNC(=O)c1ccc(N2C(=S)N(c3ccc(C#N)c(C(F)(F)F)c3)C(=O)C2(C)C)cc1F | inactive

SMILES | Potency
COc1ccc2cc([C@H](C)C(=O)O)ccc2c1 | inactive
CCC[C@@H]1C[C@@H](C(=O)N[C@@H]([C@H]2O[C@H](SC)[C@H](O)[C@@H](O)[C@H]2O)[C@@H](C)O)N(C)C1 | inactive
Cn1cc(-c2ccc3nnc(C(F)(F)c4ccc5ncccc5c4)n3n2)cn1 | inactive
Cc1[nH]c(C=C2C(=O)Nc3ccc(S(=O)(=O)Cc4c(Cl)cccc4Cl)cc32)c(C)c1C(=O)N1CCC[C@H]1CN1CCCC1 | inactive
CN1C(=O)c2sccc2N(C)c2nc(Nc3ccc(S(N)(=O)=O)cc3)ncc21 | 13.2 µM (active)
O=C(NCCCCN1CCOCC1)c1cc2ccccc2o1 | inactive
CCN(CC)CCOc1ccc(C(=C(Cl)c2ccccc2)c2ccccc2)cc1 | inactive
Nc1cc(C(Cl)=C(Cl)Cl)c(S(N)(=O)=O)cc1S(N)(=O)=O | 7.43 µM (active)
NC1CCC(N[C@@H]2C[C@H]2c2ccccc2)CC1 (stereo not given in full) | inactive
CCOc1cc(C(C)(C)C)ccc1C1=N[C@@](C)(c2ccc(Cl)cc2)[C@@](C)(c2ccc(Cl)cc2)N1C(=O)N1CCN(CC(=O)N2CCOCC2)CC1 | inactive
CC(=O)O[C@H]1C[C@@H]2CC[C@H]3[C@H]4C[C@H]([N+]5(C)CCCCC5)[C@@H](OC(C)=O)[C@@]4(C)CC[C@@H]3[C@@]2(C)C[C@H]1N1CCCCC1 | inactive
O=C1NC(=O)C(=Cc2ccc(-c3ccc(F)cc3O)o2)S1 | 10.5 µM (active)
O=c1oc2c(O)c(O)cc3c(=O)oc4c(O)c(O)cc1c4c23 | inactive
Cc1cn([C@H]2C[C@H](N=[N+]=[N-])[C@@H](CO)O2)c(=O)[nH]c1=O | 1.87 µM (active)
NC(CO)C(=O)NNCc1ccc(O)c(O)c1O (stereo not given) | inactive
CCOC(=O)N1CCC(=C2c3ccc(Cl)cc3CCc3cccnc32)CC1 | inactive
CC1COC2(CCN(c3nc(=O)c4cc(C(F)(F)F)cc([N+](=O)[O-])c4s3)CC2)O1 (stereo not given) | inactive
COc1ccc(C(C)=O)c(O)c1 | 2.96 µM (active)
C=C1[C@H](n2cnc3c(=O)[nH]c(N)nc32)C[C@H](O)[C@H]1CO | 3.72 µM (active)
Cc1cc2c(F)c(Oc3ncnn4cc(OC[C@@H](C)O)c(C)c34)ccc2[nH]1 | inactive
